Source: PubChem (National Center for Advancing Translational Sciences (NCATS))
G9a block = inhibitors of human histone lysine methyltransferase G9a | Q96KQ7 | G9a H3K9 monomethylation, AlphaScreen, 2 h | Potency, µM (series often up to 102 µM), for inactives: top-dose activity, negative = inhibition, actives largely listed as inhibitors | hit rate 8.8% among 350,000 | AID 504332; also: potency is read from the fitted curve at half-maximal effect; % is scaled to controls: 0 for no effect and ±100 for the full control effect; nearly all actives have a fitted effect of over 75% in size
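Enzyme 20 nM + cpd, 15 min RT; add b-H3K9 pep 500 nM / SAM 20 uM; 2 h RT; anti-H3K9me1 Ab 0.5 ug/mL + SA donor / anti-rabbit acceptor beads 20 ug/mL each, 10 min; AlphaScreen read.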
JMJD2A Tudor inh = inhibitors of human JMJD2A Tudor domain; AlphaScreen JMJD2A-Tudor / H3K4me3 peptide binding; Potency, µM (top dose mostly 114 µM), without a hit: at the top dose activity change, negative = inhibition, usual class: inhibitors; hit rate 4.4% among 390,000; AID 504339; also: potency is read from the fitted curve at half-maximal effect; % is scaled to controls: 0 for no effect and ±100 for the full control effect; nearly all actives have a fitted effect of over 50% in size
Six1-Eya2 inh = inhibitors of human Six1/Eya2 interaction. AID 651725. activity change, % (no concentration beside the values). hit rate 0.56% among 360,000. AlphaScreen GST-Six1/His-Eya2 binding, biochemical; active compounds read low. Q15475+O00167; in the data active = activity change below about -65%; inconclusive = mostly about -30% to -63%; also: % is scaled to controls: 0 for no effect and ±100 for the full control effect
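Six1/Eya2 binding was read as AlphaScreen signal after compounds were pinned into GST-Six1 plus His-tagged Eya2 (5X stock 250/500 nM) in pH 8.0 Tris/NaCl/TCEP buffer, beads added, then incubated 1 h, 37 C, dark.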
CtBP-E1A inh = inhibitors of CtBP/E1A interaction. hit rate 0.49% among 340,000. activity change, % (no concentration beside the values). AlphaScreen GST-E1A/His-CtBP binding, 1536-well; active compounds read low; in the data active = activity change below about -65%; inconclusive = mostly about -30% to -63%; also: % is scaled to controls: 0 for no effect and ±100 for the full control effect
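GST-E1A and His-tagged CtBP (125 nM each as 5X stock) were preincubated with pin-transferred compound for 2 h at 37 °C in the dark, then glutathione donor and nickel acceptor beads were added for 1 h before AlphaScreen reading.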
HP1b binding inh = blocks HP1-beta chromodomain binding to methylated histone tails; AlphaScreen HP1-beta / biotin-H3K9me3 peptide binding; Potency, µM (series often up to 114 µM), without a hit: top-dose activity change, negative = inhibition, usual class: inhibitors; hit rate 0.56% among 390,000; AID 540317; also: potency is read from the fitted curve at half-maximal effect; nearly all actives have a fitted effect of over 70% in size
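HP1-beta protein (50 nM final) preincubated 30 min at room temperature with biotinylated H3(1-18)K9me3 peptide (50 nM) in PBS pH 7.4, 0.01% Tween-20, then compound added for 30 min. AlphaScreen streptavidin donor/nickel chelate acceptor beads (10 ug/mL final), 30 min dark, luminescence read.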
BAZ2B inh = blocks human BAZ2B | AID 504333 | Potency, µM (highest dose often 114 µM), for inactives: at the highest dose activity change, negative = inhibition, usual class: inhibitors | AlphaScreen BAZ2B-H3K14Ac peptide displacement | Q9UIF8 | hit rate 4.4% among 360,000; also: potency is read from the fitted curve at half-maximal effect; % is scaled to controls: 0 for no effect and ±100 for the full control effect; nearly all actives have a fitted effect of over 60% in size
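Inhibition is scored as reduced AlphaScreen emission. The BAZ2B/b-H3(5-23)K14Ac complex (50 nM each) in PBS pH 7.4, 0.01% Tween-20 meets compound (up to 110 uM) for 30 min at RT before bead addition.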
* = called active by the depositor; ? = inconclusive; . = no result given; [ ] = another dose, or the depositor's remark. An excerpt weighted towards active compounds, which were near 10% of everything screened. Unless noted, calls follow the shape of the dose curve; as a rule, active = well fitted inhibition curve with a large enough effect; inconclusive = small, poorly fitted or top-dose-only effect; inactive = no such curve, though single readings can be large or run the other way.

SMILES	G9a block	JMJD2A Tudor inh	Six1-Eya2 inh	CtBP-E1A inh	HP1b binding inh	BAZ2B inh
COc1cccc(NC(=O)[C@H](C)NC(=O)N2CCn3c2nc2ccccc23)c1	63%	-9%	-1	-1	42%	?
Cc1ccc(OCC(=O)Nc2cc(C(=O)O)cc(C(=O)O)c2)cc1C	?	8.9µM*	-1	2	-11%	-13%
Cc1ccc(-n2c(C)nnc2SCC(=O)N(C)C2CCS(=O)(=O)C2)cc1 (stereo unspecified)	3%[59 µM]	-11%	2	5	30%	10%
Cc1nc(N2CCCCCC2)c2ccccc2n1	?	-2%	7	.	21%	-2%
O=C(NCCN1CCN(c2ccccc2)CC1)Nc1ccccc1Br	16%	-27%	-1	.	16%	-14%
CC(C)(C)N1C(=O)c2ccccc2NC(=O)C1C(=O)NCCc1ccccc1F (stereo unspecified)	.	.	9	-4	.	.
O=C(Cc1ccccc1)Nc1ccc(N2CCCCC2)cc1	28µM*	-24%	-10	-23	32%	-24%
O=C(C/C=N/OCc1ccc(Cl)cc1Cl)c1ccccc1	85%[59 µM]	69%	19	12	120%	131%
CN1CCN(C(=O)CCN2C(=O)/C(=C/c3cccc(Br)c3)SC2=S)CC1	25µM*	-21%	5	17	-2%	-38%
Cc1cc(=O)[nH]c2ccccc12	-12%[59 µM]	-8%	4	0	60%	-4%
O=C(O)Cc1sc(Nc2ccc(C(=O)O)cc2)nc1-c1ccccc1	2%[59 µM]	0%	.	.	30%	-19%
Cc1cc2n(n1)C(c1ccccc1)CC(c1ccc(Br)cc1)=N2 (stereo unspecified)	40µM*	23%	0	-9	91%	24%
Cc1ccc(C(=O)NC(=S)NNC(=O)COc2ccccc2C)cc1	3.5µM*	22µM*	10	-3	-14%	4%
N#Cc1c(NCCCO)nc(-c2ccco2)c2c1CCCC2	3.2µM*	15%	19	15	25%	6%
COc1ccc(CNC(=O)/C=C/[C@H]2O[C@@H](n3ccc(=O)[nH]c3=O)[C@H](O)[C@@H]2O)cc1	.	.	8	4	.	.
COc1ccc2c(c1)-c1nc(NC(=O)c3cc(Cl)ccc3OC)sc1CC2	20µM*	-18%	.	.	21%	-10%
CCN(c1ccccc1)S(=O)(=O)c1ccc(Cl)c(NC(=O)CN2CCN(C)CC2)c1	?	-16%	-2	0	24%	-23%
Cc1nc2sc(C(c3ccco3)N3CCC(C)CC3)c(O)n2n1 (stereo unspecified)	?	-11%	-2	2	35%	-2%
Cc1cc(/C=N\NC(=O)CC(=O)NC2CCCCC2)c(C)n1-c1cccc(Cl)c1Cl	-47%[59 µM]	?	-8	-16	-23%	?
CCCC(=O)Nc1cc(C)c(NC(=O)c2ccco2)cn1	.	-16%	14	3	0%	-3%
COc1ccc(-c2csc(NC(=O)c3c(C)noc3C)n2)cc1	1%[12.7 µM]	-10%	-3	1	23%	-3%
Cc1nccn1CCOc1ccc(Cl)cc1	8.9µM*	4.5µM*	-18	-1	?	45µM*
